Our source for the growth values is PubChem BioAssay (NCI).

Some test systems named below: SR leukemia; RPMI-8226 leukemia; OVCAR-8 ovarian; OVCAR-5 ovarian; SK-OV-3 ovarian; IGROV1 ovarian; OVCAR-3 ovarian; HS 578T breast; NCI/ADR-RES ovarian; T-47D breast; BT-549 breast; MDA-MB-435 melanoma; SW-620 colon; MCF7 breast; HCT-116 colon; HCC-2998 colon; KM12 colon; OVCAR-4 ovarian.
Holding throughout (test): NCI-60 one-dose screen, 48 h (100 = growth as untreated, 0 = no growth, -100 = all killed)
Common to all, as to settings: 10 µM unless noted

Compounds without any hit were thinned out: in the full panel of roughly 83,000, 20% have a hit.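 Treatment: one concentration, 48 hours, 96-well format. Scoring: percent growth, with anything below 10 considered active.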 Values without a mark were called inactive. Activity calls are given as the source filed them.

Regarding `COc1cc(OC)cc(C(=O)Nc2cccc(C#Cc3cccc4[nH]nc(N)c34)c2)c1`, the growth in the assay on SR leukemia is 16.6%; in the assay on RPMI-8226 leukemia, 18.6%; in the assay on OVCAR-8 ovarian, 31.2%; in the assay on OVCAR-5 ovarian, 39.5%; in the assay with SK-OV-3 ovarian it was 39.1%; in the assay with IGROV1 ovarian, 20.4%. Moreover, the growth with OVCAR-3 ovarian is 12.2%; in the assay on HS 578T breast it was -21.9% (active); in the assay with NCI/ADR-RES ovarian it was 34.2%; in the assay with T-47D breast, 31.2%; with BT-549 breast it was 33.7%; in the assay with MDA-MB-435 melanoma, -38.1% (active). The growth in the assay with SW-620 colon was 15.9%; in the assay on MCF7 breast, 26.2%; with HCT-116 colon it was 13%; with HCC-2998 colon it was 43.3%; in the assay on KM12 colon, 12%.

`CN1c2ccccc2Sc2cc(C=C(C#N)C#N)ccc21`: the growth in the assay on SR leukemia is 105%; in the assay on RPMI-8226 leukemia it was 103%; in the assay on OVCAR-8 ovarian it was 94.4%; in the assay on OVCAR-5 ovarian it was 38%; in the assay with OVCAR-4 ovarian it was 105%; in the assay on IGROV1 ovarian it was 75.6%. Further, the growth in the assay on OVCAR-3 ovarian was 106%; in the assay with HS 578T breast, 89.3%; with NCI/ADR-RES ovarian, 89.7%; with T-47D breast it was 92.6%; with BT-549 breast it was 110%; in the assay with MDA-MB-435 melanoma, 103%. The growth in the assay on SW-620 colon was 90.9%; in the assay with MCF7 breast, 54.6%; in the assay with HCT-116 colon it was 105%; with HCC-2998 colon, 97.3%; in the assay on KM12 colon, 103%.

On to `CCCn1cnc2c(c1=N)C(c1ccc(Cl)cc1)c1sc3c(CC)cccc3c1O2` (stereo unspecified), for which the growth in the assay on SR leukemia was 24.2%; in the assay with RPMI-8226 leukemia, -5.3% (active); in the assay with OVCAR-8 ovarian, 20.5%; with OVCAR-5 ovarian, 29%; with SK-OV-3 ovarian, 29.7%; in the assay with IGROV1 ovarian, 18.4%. The growth with OVCAR-3 ovarian was 6.2% (active); in the assay on HS 578T breast, 4.18% (active); in the assay on NCI/ADR-RES ovarian it was 10.4%; in the assay with T-47D breast, 10.2%; in the assay on BT-549 breast, 41.3%; in the assay on MDA-MB-435 melanoma, -35.4% (active). Moreover, the growth with SW-620 colon is 25.5%; in the assay on MCF7 breast, 17%; in the assay with HCT-116 colon, 12.1%; in the assay on HCC-2998 colon it was 17.8%; with KM12 colon it was 15.6%.

On to `NC(=O)c1cccc(-n2ccc3cc(NC(=O)Nc4ccc(N5CCOCC5)c(C(F)(F)F)c4)ccc32)n1`, for which the growth in the assay with SR leukemia is -23.5% (active); in the assay on RPMI-8226 leukemia, -30.7% (active); in the assay with OVCAR-8 ovarian it was 11.6%; in the assay with OVCAR-5 ovarian, 28%; in the assay on SK-OV-3 ovarian, 19.8%; in the assay with IGROV1 ovarian it was 13.8%. Besides, the growth in the assay with OVCAR-3 ovarian was 7.68% (active); with HS 578T breast it was -21.8% (active); in the assay on NCI/ADR-RES ovarian, 15.9%; with T-47D breast it was 1.29% (active); in the assay on BT-549 breast, -14.8% (active); with MDA-MB-435 melanoma it was 10.5%. In addition, the growth in the assay on SW-620 colon was 4.98% (active); in the assay with MCF7 breast, 8.81% (active); with HCT-116 colon, 0.168% (active); in the assay with HCC-2998 colon it was 31.3%; in the assay with KM12 colon, -15.7% (active).

On to `O=C(CCC(=O)N1CCOCC1)OCCCCCCSc1ccc([N+](=O)[O-])c2nonc12`, for which the growth was -2.69% (active) in the assay on SR leukemia; -21.1% (active) in the assay with RPMI-8226 leukemia; -6.75% (active) with OVCAR-8 ovarian; -20.1% (active) with OVCAR-5 ovarian; 39.8% with SK-OV-3 ovarian; -88.7% (active) with IGROV1 ovarian. In addition, the growth with OVCAR-3 ovarian was -66.9% (active); with HS 578T breast it was -8.04% (active); with NCI/ADR-RES ovarian it was 2.86% (active); in the assay on T-47D breast it was -36.2% (active); with BT-549 breast, -52.5% (active); in the assay with MDA-MB-435 melanoma, -88.1% (active). Moreover, the growth was -54.9% (active) with SW-620 colon; -57.7% (active) in the assay with MCF7 breast; -54.7% (active) with HCT-116 colon; -69.4% (active) in the assay with HCC-2998 colon; -68.7% (active) with KM12 colon.

Consider `CCOC(=O)c1c(Nc2ccccc2)nn2c(-c3ccc(Cl)cc3)ccnc12`, for which the growth in the assay on SR leukemia is 72.7%; in the assay with RPMI-8226 leukemia, 91.7%; in the assay with OVCAR-8 ovarian it was 80.6%; with OVCAR-5 ovarian, 87.2%; with SK-OV-3 ovarian it was 75.4%; in the assay on IGROV1 ovarian it was 80.5%. The growth was 72.6% with HS 578T breast; 63.6% in the assay on NCI/ADR-RES ovarian; 64.2% in the assay on T-47D breast; 103% with BT-549 breast; 84.2% in the assay on MDA-MB-435 melanoma; 84.2% with SW-620 colon. Moreover, the growth in the assay with MCF7 breast was 81.3%; in the assay with HCT-116 colon, 61.1%; with HCC-2998 colon, 91%; in the assay with KM12 colon, 89.1%.

Turning to `Cc1ccc(S(=O)(=O)NCCNc2nc(Nc3ccc(N4CCN(C)CC4)cc3)nc3ccsc23)cc1`, the growth is 18.1% in the assay with SR leukemia; 84.2% with RPMI-8226 leukemia; 104% in the assay on OVCAR-8 ovarian; 113% in the assay with OVCAR-5 ovarian; 95.1% with OVCAR-4 ovarian; 129% in the assay with SK-OV-3 ovarian. Besides, the growth with IGROV1 ovarian was 108%; with HS 578T breast it was 89%; in the assay with NCI/ADR-RES ovarian it was 100%; with T-47D breast, 102%; with BT-549 breast, 114%; with MDA-MB-435 melanoma, 109%. The growth in the assay on MCF7 breast was 87.4%; with HCT-116 colon it was 69.7%; in the assay on HCC-2998 colon, 104%; in the assay on KM12 colon, 100%.

As for `CCOC(=O)C(=O)/C(=C\c1ccc(Cl)cc1)C(=O)N1C(=S)NC(=O)C1CC(C)C` (stereo unspecified), the growth was 105% with SR leukemia; 93.2% in the assay on RPMI-8226 leukemia; 103% in the assay with OVCAR-8 ovarian; 98.6% with OVCAR-5 ovarian; 108% with SK-OV-3 ovarian; 95.2% in the assay on IGROV1 ovarian. Moreover, the growth with OVCAR-3 ovarian was 111%; in the assay with HS 578T breast, 106%; in the assay on NCI/ADR-RES ovarian it was 101%; with T-47D breast, 98.2%; with BT-549 breast it was 108%; in the assay with MDA-MB-435 melanoma, 98.6%. For the same compound, the growth in the assay on SW-620 colon is 104%; in the assay on MCF7 breast, 92%; in the assay with HCT-116 colon, 99.3%; with HCC-2998 colon, 101%; in the assay with KM12 colon, 98.8%.

For the compound `O=C(NNc1nc2cc(F)ccc2n2cccc12)c1ccncn1`, the growth with SR leukemia is 8.74% (active); in the assay with RPMI-8226 leukemia, 16.8%; with OVCAR-8 ovarian, 18.7%; with OVCAR-5 ovarian, 45%; with OVCAR-4 ovarian, -6.78% (active); in the assay on IGROV1 ovarian it was 15.5%. Further, the growth with OVCAR-3 ovarian is 5.01% (active); in the assay with HS 578T breast, 42.8%; in the assay on NCI/ADR-RES ovarian, 5.87% (active); in the assay with T-47D breast it was 4.38% (active); with BT-549 breast, 21.9%; in the assay with MDA-MB-435 melanoma, 31.5%. Further, the growth with SW-620 colon is 22.7%; in the assay on MCF7 breast, 7.62% (active); in the assay with HCT-116 colon, 18.3%; in the assay with HCC-2998 colon, 53.2%; in the assay with KM12 colon, 23.1%.
